For 24 molecules, inhibition results are on record in PubChem BioAssay AID686964 (The Scripps Research Institute Molecular Screening Center, 2013).

Each structure is given as a SMILES string. Screen size: about 370,000 compounds; about 1,100 (0.3%) were called active. For the sample, actives were picked, then their nearest neighbours and some compounds at random. A number with no mark means an inactive call. Cut-off read from the data, not from the text of the source: active = inhibition above about 13%; inactive = the rest.

Methyl-CpG-binding domain protein 2 (Homo sapiens), sequence (Q9UBB5 whole entry, looked up, the tested form may be a part): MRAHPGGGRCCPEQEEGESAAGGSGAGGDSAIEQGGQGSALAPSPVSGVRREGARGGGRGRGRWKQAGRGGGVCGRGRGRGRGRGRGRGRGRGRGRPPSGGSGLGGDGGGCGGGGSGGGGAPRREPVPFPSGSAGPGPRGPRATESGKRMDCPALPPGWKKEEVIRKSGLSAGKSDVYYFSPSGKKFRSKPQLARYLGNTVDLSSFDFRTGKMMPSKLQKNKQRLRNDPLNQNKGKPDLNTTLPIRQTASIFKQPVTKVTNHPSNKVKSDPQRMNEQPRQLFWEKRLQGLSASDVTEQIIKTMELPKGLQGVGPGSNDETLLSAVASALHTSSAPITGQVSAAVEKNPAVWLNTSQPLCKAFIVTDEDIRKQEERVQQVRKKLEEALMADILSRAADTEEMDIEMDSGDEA

This experiment addresses Methyl-CpG-binding domain protein 2 (Homo sapiens) (UniProt Q9UBB5). Description: MBD2-DBD methyl-oligonucleotide interaction blockers – biochemical, TR-FRET, DNA-binding domain, human, primary screen (AID 686964). As to conditions: MBD2 binding to methylated oligonucleotide, at 4.4 µM, active compounds read high. In general terms: Time-resolved FRET reads energy transfer from a long-lived donor to a nearby acceptor.
In the case of `Nc1ccn([C@@H]2O[C@H](C(=O)N[C@H]3CCCCNC3=O)[C@@H](O)[C@H]2O)c(=O)n1`, the inhibition (in general, the change of the read-out against control, counted positive when it falls) was -2.88%.
Take `COc1ccc(Cl)cc1NC(=O)COC(=O)c1ccc(Br)o1`: the inhibition was -1.28%.
As for `Cc1cccc(NC(=O)C[C@H]2CC[C@H]3[C@@H](COc4ccc(NC(=O)Nc5ccccc5)cc4C(=O)N3C)O2)c1`, the inhibition is 14.6% (active).
As for `Cc1ccc(Cc2cnc(N)s2)o1`, the inhibition is 19.8% (active).
As for `CCOC(=O)CCP(=O)(O)C(O)(c1ccccc1)c1ccccc1`, the inhibition was 28.3% (active).
The figure for `C=CCN1C(=O)[C@@H](CC(=O)N2CCN(C(=O)c3ccco3)CC2)[C@]2(C(=O)OC)CCCCC=C12` is 3.2%; for `COc1cc(/C=C/C(=O)n2cnc3ccccc32)cc(OC)c1OC` it is -1.66%.
The figure for `CC(=O)N1CCc2cc(S(=O)(=O)NCCC(=O)N3CCCC3)ccc21` is 0.46%; for `Cc1cc2c(nc1C)CCCN2C` it is -0.93%.
For the molecule `CCC(=O)OCCCN1C(=O)CCC12CCC(c1ccccc1)CC2` (centres undefined), the inhibition was 3.38%.
The figure for `Cc1nc(S(=O)(=O)c2ccc(Br)cc2)nc2c1CCC2` is 1.36%; for `COc1ccc(Cl)cc1NC(=O)CCS(=O)(=O)c1ccc(Br)cc1` it is 26.3% (active); for `Cc1c(C(=O)N2CC(C)OC(C)C2)sc2nc(-c3ccccc3)cn12` (centres undefined) it is -0.32%.
The figure for `COC(=O)CN1C(=O)N/C(=C/c2ccc(OC)c(C)c2OC)C1=O` is -3.97%; for `COC(=O)CNc1nc(Cl)nc(N2CCC(C)CC2)n1` it is 2.21%.
Take `Cc1cccc(CN2CCN(C3CN(Cc4ccccc4)S(=O)(=O)C3)CC2)c1` (centres undefined): the inhibition was 1.18%.
With `Nc1ncnc2c1ncn2[C@@H]1O[C@H](C(=O)N[C@@H](CCc2ccccc2)C(=O)N2CCCN(Cc3cccs3)CC2)[C@@H](O)[C@H]1O`, the inhibition is 1.63%.
The figure for `CCN(CC)CCOc1ccc2c(c1)C(=NNC(=O)c1ccccn1)c1cc(OCCN(CC)CC)ccc1-2` is 109% (active).
As to `Oc1ccc(/C=C/c2c(F)cccc2F)c2cccnc12`, the inhibition is -0.79%.
The figure for `Cc1ccccc1NC(=O)CN1C(=O)N/C(=C\c2cccn2-c2cccc(C(=O)O)c2)C1=O` is 20.6% (active).
On to `CN(CCc1ccccc1)C(=O)Cn1nc(-c2ccccc2)ccc1=O`, for which the inhibition is -0.03%.
The figure for `COc1ccc(-c2noc(CCCC(=O)NC3CCCC3)n2)cc1OC` is -2.51%; for `C[C@@H]1CN([C@@H](C)CO)C(=O)c2cccc(NC(=O)Nc3cccc4ccccc34)c2O[C@H]1CN(C)S(=O)(=O)c1ccccc1F` it is -5.98%.
The figure for `COC(=O)c1cc2c(c3c4ccccc4n(S(=O)(=O)c4cccc(C)c4)c13)C(=O)N(Cc1ccccc1)C2` is 0.83%.
